Whole data set: some 16,000 sequences, median “rpm ratio (pull-down/input)” near 0.94, cut for the highest 2% near 1.7. Shown is part of a subset that was picked to be rich in the highest values.
The sequences below were run against T1, MBP-FoxP1dN (Mus musculus, UniProt P58462 326-579) (assay: PD-seq (MBP pull-down with sequencing); 20 mM Tris-HCl pH 7.5, 100 mM NaCl, 1.5 mM MgCl2, 0.4 uM protein, 0.1 uM dsDNA library, 30 min, room temperature, amylose pull-down; high values mean tight binding). Conditions: protein: recombinant; tags: His6-MBP; chain copies: 2; dsDNA, one strand shown.
T1 sequence: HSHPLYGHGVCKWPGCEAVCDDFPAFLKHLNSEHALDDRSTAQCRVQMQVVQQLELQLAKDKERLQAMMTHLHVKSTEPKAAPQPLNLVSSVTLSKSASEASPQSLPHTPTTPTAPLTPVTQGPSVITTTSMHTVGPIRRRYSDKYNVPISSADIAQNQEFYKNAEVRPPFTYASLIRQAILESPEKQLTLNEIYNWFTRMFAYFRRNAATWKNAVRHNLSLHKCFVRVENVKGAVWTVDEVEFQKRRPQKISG
In short: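 Binding is given as reads-per-million enrichment, pull-down over input, with replicates pooled. The bait was an N-terminus-lacking mouse FoxP3 or FoxP1 fragment with a His6-MBP tag, expressed in E. coli and used at 0.4 µM with 0.1 µM Klenow-filled degenerate double-stranded DNA library for 30 min at room temperature in Tris pH 7.5 buffer with NaCl and MgCl2. Amylose resin pull-down with three washes was followed by proteinase K release, PCR barcoding and Illumina sequencing.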

| Sequence | binding signal |
| --- | --- |
| GATGATTGTTCTCCCAGCTGATGAATTACAATTGTCGAGTAAACAAATTTTCCTAATCTTTCTGTTCAAGCGCCATCTAC | 1.4 RPM ratio (pull-down/input) |
| GATGATTGTTCTCCCAGCTGATGAATTCTATTACTCGAGTAAACAAATTTTCCTAATCTTTCTGTTCAAGCGCCATCTAC | 0.895 RPM ratio (pull-down/input) |
| GATGATTGTTCTCCCAGCTGATGAATTTCACCCATCGAGTAAACAAATTTTCCTAATCTTTCTGTTCAAGCGCCATCTAC | 0.921 RPM ratio (pull-down/input) |
| GATGATTGTTCTCCCAGCTGATGAATTCACGACCTCGAGTAAACAAATTTTCCTAATCTTTCTGTTCAAGCGCCATCTAC | 0.767 RPM ratio (pull-down/input) |
| GATGATTGTTCTCCCAGCTGATGAATTGTTTGTGTCGAGTAAACAAATTTTCCTAATCTTTCTGTTCAAGCGCCATCTAC | 2.77 RPM ratio (pull-down/input) |
| GATGATTGTTCTCCCAGCTGATGAATTCAGATTATCGAGTAAACAAATTTTCCTAATCTTTCTGTTCAAGCGCCATCTAC | 0.977 RPM ratio (pull-down/input) |
| GATGATTGTTCTCCCAGCTGATGAATTCTGTACCTCGAGTAAACAAATTTTCCTAATCTTTCTGTTCAAGCGCCATCTAC | 0.846 RPM ratio (pull-down/input) |
| GATGATTGTTCTCCCAGCTGATGAATTAGCGACCTCGAGTAAACAAATTTTCCTAATCTTTCTGTTCAAGCGCCATCTAC | 0.762 RPM ratio (pull-down/input) |
| GATGATTGTTCTCCCAGCTGATGAATTATCTGTCTCGAGTAAACAAATTTTCCTAATCTTTCTGTTCAAGCGCCATCTAC | 0.945 RPM ratio (pull-down/input) |
| GATGATTGTTCTCCCAGCTGATGAATTTATTTCTTCGAGTAAACAAATTTTCCTAATCTTTCTGTTCAAGCGCCATCTAC | 1.29 RPM ratio (pull-down/input) |
| GATGATTGTTCTCCCAGCTGATGAATTTTATTTTTCGAGTAAACAAATTTTCCTAATCTTTCTGTTCAAGCGCCATCTAC | 1.96 RPM ratio (pull-down/input) |
| GATGATTGTTCTCCCAGCTGATGAATTCCCTCGGTCGAGTAAACAAATTTTCCTAATCTTTCTGTTCAAGCGCCATCTAC | 0.759 RPM ratio (pull-down/input) |
| GATGATTGTTCTCCCAGCTGATGAATTAATAACATCGAGTAAACAAATTTTCCTAATCTTTCTGTTCAAGCGCCATCTAC | 2.02 RPM ratio (pull-down/input) |
| GATGATTGTTCTCCCAGCTGATGAATTATTGATTTCGAGTAAACAAATTTTCCTAATCTTTCTGTTCAAGCGCCATCTAC | 1.72 RPM ratio (pull-down/input) |
| GATGATTGTTCTCCCAGCTGATGAATTAGGTTCATCGAGTAAACAAATTTTCCTAATCTTTCTGTTCAAGCGCCATCTAC | 0.921 RPM ratio (pull-down/input) |
| GATGATTGTTCTCCCAGCTGATGAATTGTTTTCTTCGAGTAAACAAATTTTCCTAATCTTTCTGTTCAAGCGCCATCTAC | 2.03 RPM ratio (pull-down/input) |
| GATGATTGTTCTCCCAGCTGATGAATTACACAGTTCGAGTAAACAAATTTTCCTAATCTTTCTGTTCAAGCGCCATCTAC | 1.18 RPM ratio (pull-down/input) |
| GATGATTGTTCTCCCAGCTGATGAATTATTGAGCTCGAGTAAACAAATTTTCCTAATCTTTCTGTTCAAGCGCCATCTAC | 0.941 RPM ratio (pull-down/input) |
| GATGATTGTTCTCCCAGCTGATGAATTTGTTATATCGAGTAAACAAATTTTCCTAATCTTTCTGTTCAAGCGCCATCTAC | 1.5 RPM ratio (pull-down/input) |
| GATGATTGTTCTCCCAGCTGATGAATTGATTTGATCGAGTAAACAAATTTTCCTAATCTTTCTGTTCAAGCGCCATCTAC | 1.07 RPM ratio (pull-down/input) |
| GATGATTGTTCTCCCAGCTGATGAATTCTCAACCTCGAGTAAACAAATTTTCCTAATCTTTCTGTTCAAGCGCCATCTAC | 0.795 RPM ratio (pull-down/input) |
| GATGATTGTTCTCCCAGCTGATGAATTAATTCAATCGAGTAAACAAATTTTCCTAATCTTTCTGTTCAAGCGCCATCTAC | 0.961 RPM ratio (pull-down/input) |

| Sequence | binding signal |
| --- | --- |
| GATGATTGTTCTCCCAGCTGATGAATTTATCGCTTCGAGTAAACAAATTTTCCTAATCTTTCTGTTCAAGCGCCATCTAC | 1.1 RPM ratio (pull-down/input) |
| GATGATTGTTCTCCCAGCTGATGAATTAGTGCGTTCGAGTAAACAAATTTTCCTAATCTTTCTGTTCAAGCGCCATCTAC | 1.1 RPM ratio (pull-down/input) |
| GATGATTGTTCTCCCAGCTGATGAATTTTTTGATTCGAGTAAACAAATTTTCCTAATCTTTCTGTTCAAGCGCCATCTAC | 1.02 RPM ratio (pull-down/input) |
| GATGATTGTTCTCCCAGCTGATGAATTCGTGTTGTCGAGTAAACAAATTTTCCTAATCTTTCTGTTCAAGCGCCATCTAC | 2.52 RPM ratio (pull-down/input) |
| GATGATTGTTCTCCCAGCTGATGAATTCTGTAAATCGAGTAAACAAATTTTCCTAATCTTTCTGTTCAAGCGCCATCTAC | 1.18 RPM ratio (pull-down/input) |
| GATGATTGTTCTCCCAGCTGATGAATTCGTCTCTTCGAGTAAACAAATTTTCCTAATCTTTCTGTTCAAGCGCCATCTAC | 0.871 RPM ratio (pull-down/input) |
| GATGATTGTTCTCCCAGCTGATGAATTACTATATTCGAGTAAACAAATTTTCCTAATCTTTCTGTTCAAGCGCCATCTAC | 1.23 RPM ratio (pull-down/input) |
| GATGATTGTTCTCCCAGCTGATGAATTGTTTACCTCGAGTAAACAAATTTTCCTAATCTTTCTGTTCAAGCGCCATCTAC | 2.65 RPM ratio (pull-down/input) |
| GATGATTGTTCTCCCAGCTGATGAATTCACCTACTCGAGTAAACAAATTTTCCTAATCTTTCTGTTCAAGCGCCATCTAC | 0.921 RPM ratio (pull-down/input) |
| GATGATTGTTCTCCCAGCTGATGAATTCACGCTGTCGAGTAAACAAATTTTCCTAATCTTTCTGTTCAAGCGCCATCTAC | 0.895 RPM ratio (pull-down/input) |
| GATGATTGTTCTCCCAGCTGATGAATTTACAAAATCGAGTAAACAAATTTTCCTAATCTTTCTGTTCAAGCGCCATCTAC | 1.74 RPM ratio (pull-down/input) |
| GATGATTGTTCTCCCAGCTGATGAATTGCCTAAGTCGAGTAAACAAATTTTCCTAATCTTTCTGTTCAAGCGCCATCTAC | 0.889 RPM ratio (pull-down/input) |
| GATGATTGTTCTCCCAGCTGATGAATTTGTTTGCTCGAGTAAACAAATTTTCCTAATCTTTCTGTTCAAGCGCCATCTAC | 2.43 RPM ratio (pull-down/input) |
| GATGATTGTTCTCCCAGCTGATGAATTATATTGATCGAGTAAACAAATTTTCCTAATCTTTCTGTTCAAGCGCCATCTAC | 2.09 RPM ratio (pull-down/input) |
| GATGATTGTTCTCCCAGCTGATGAATTCAAGCTCTCGAGTAAACAAATTTTCCTAATCTTTCTGTTCAAGCGCCATCTAC | 0.854 RPM ratio (pull-down/input) |
| GATGATTGTTCTCCCAGCTGATGAATTCTCAGGGTCGAGTAAACAAATTTTCCTAATCTTTCTGTTCAAGCGCCATCTAC | 0.745 RPM ratio (pull-down/input) |
| GATGATTGTTCTCCCAGCTGATGAATTTCTATTTTCGAGTAAACAAATTTTCCTAATCTTTCTGTTCAAGCGCCATCTAC | 2.01 RPM ratio (pull-down/input) |
| GATGATTGTTCTCCCAGCTGATGAATTCACGGGTTCGAGTAAACAAATTTTCCTAATCTTTCTGTTCAAGCGCCATCTAC | 0.766 RPM ratio (pull-down/input) |
| GATGATTGTTCTCCCAGCTGATGAATTTCCTATATCGAGTAAACAAATTTTCCTAATCTTTCTGTTCAAGCGCCATCTAC | 0.903 RPM ratio (pull-down/input) |
| GATGATTGTTCTCCCAGCTGATGAATTACAAACATCGAGTAAACAAATTTTCCTAATCTTTCTGTTCAAGCGCCATCTAC | 2.67 RPM ratio (pull-down/input) |
| GATGATTGTTCTCCCAGCTGATGAATTGATGATCTCGAGTAAACAAATTTTCCTAATCTTTCTGTTCAAGCGCCATCTAC | 0.99 RPM ratio (pull-down/input) |
